Experiments:
Details in all cases: concentration: 1 μM, replicates: in singlicate; n = 1
JNK3 = test system: T1, JNK3
T1 construct: gene MAPK10

KIT-autoinhibited = test system: KIT-autoinhibited
KIT = test system: KIT
LATS1 = test system: LATS1
LATS2 = test system: LATS2
LCK = test system: LCK
LIMK1 = test system: LIMK1
LIMK2 = test system: LIMK2
LKB1 = test system: T2, LKB1
T2 construct: gene STK11

LOK = test system: T3, LOK
T3 construct: gene STK10
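Also: KINOMEscan kinase panel screen.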

Row | SMILES | %Inh (JNK3) [%] | %Inh (KIT-autoinhibited) [%] | %Inh (KIT) [%] | %Inh (LATS1) [%] | %Inh (LATS2) [%] | %Inh (LCK) [%] | %Inh (LIMK1) [%] | %Inh (LIMK2) [%] | %Inh (LKB1) [%] | %Inh (LOK) [%]
1 | COc1ccc(CSc2nnc(-c3ccc4nccn4c3)o2)cc1C(F)(F)F | 0 | 10 | 0 | 24 | 23 | 4 | 0 | 0 | 6 | 3
2 | CC(C)c1cc(-c2ccc3c(N)n[nH]c3c2)nc(N)n1 [GSK2250882] | 8 | 0 | 9 | 0 | 0 | 9 | 0 | 0 | 14 | 0
3 | Cn1cnc2c(N)ncnc21 [SKF-97623] | 0 | 35 | 0 | 22 | 0 | 0 | 0 | 0 | 36 | 4
4 | CC(=O)c1cccc(NC(=O)NC2CCN(c3ccnc(Nc4ccc(F)cc4)n3)C2)c1 (centres unmarked) [GSK1379710] | 22 | 4 | 49 | 0 | 2 | 12 | 11 | 22 | 23 | 0
5 | COC(=O)c1cccc(NC(=O)NC2CCN(c3ccnc(Nc4ccc(F)cc4)n3)C2)c1 (centres unmarked) [GSK1379725] | 17 | 0 | 44 | 0 | 0 | 0 | 0 | 0 | 0 | 0
